Experimental data as given in PubChem BioAssay (NCATS).
Results filed as inconclusive are left out. Active and inactive are the calls of the source. Unless noted, calls follow the shape of the dose curve; as a rule, active = well fitted curve in the direction sought with a large enough effect; inconclusive = small, poorly fitted or top-dose-only effect, or another doubt; inactive = no such curve, though single readings can be large; an effect the other way counts as inactive or inconclusive. *1 amine or outer side, *2 acyl side, *3 side chain or, on linkers, in order; H or OH if unused. Where a SMILES comes first, the peptide text is derived from it. [ ]: non-standard residue; d: D form. X7 = O=C([C@@H](CC(O)CCl)O[*:1])[*:2]; aIle = CC[C@@H](C)[C@H](N)C(=O)O; NMeV = CN[C@H](C(=O)O)C(C)C; NMeA = CN[C@@H](C)C(=O)O; βAla = NCCC(=O)O

Experiments:
[1] = P-glycoprotein substrates identified in KB-3-1 adenocarcinoma cell line, qHTS therapeutic library screen (AID 1346986); also: nearly all actives have a fitted effect of over 60% in size
Method in brief: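 Resistance attributable to P-gp was assessed by comparing AC50 in KB-8-5-11 with parental KB-3-1 and by tariquidar reversal. Cells were exposed 72 h and viability read by CellTiter-Glo.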

[2] = P-glycoprotein substrates identified in KB-8-5-11 adenocarcinoma cell line, qHTS therapeutic library screen (AID 1346987); also: nearly all actives have a fitted effect of over 65% in size; also: potency is read from the fitted curve at half-maximal effect
Method in brief: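 Steps: plate 500 KB-8-5-11 cells/well in DMEM + 10% FCS (colchicine removed); pin compounds in dose-response; incubate 72 h, 37 degree C, 5% CO2; add CellTiter-Glo, 5 min; read luminescence.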

[3] = system: Zika virus NS2B-NS3 protease (unlinked complex); test: Primary screen GU Rhodamine qHTS for Zika virus inhibitors: Unlinked NS2B-NS3 protease assay (AID 1347159); also: nearly all actives have a fitted effect of over 60% in size; also: potency is read from the fitted curve at half-maximal effect; as to activity change, negative = inhibition: % is scaled to controls: 0 for no effect and ±100 for the full control effect
Method in brief: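 Noncovalent NS2B hydrophilic domain–NS3 protease domain complex (25 nM) preincubated 15 min at room temperature with compounds (up to 114 microM) in 10 mM Tris-HCl pH 8.0, 0.01% Tween 20; 1.5 microM Rhodamine110 substrate added, fluorescence change over 15 min fitted to Hill equation.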

[4] = target: Glutathione peroxidase 1 (Homo sapiens) (UniProt P07203); test: Primary qHTS Assay for Inhibitors of Recombinant Selenoprotein Glutathione Peroxidase 1 (GPX1) (AID 1845191); also: nearly all actives have a fitted effect of over 65% in size
Sequence of Glutathione peroxidase 1 (Homo sapiens) (P07203 whole entry, looked up): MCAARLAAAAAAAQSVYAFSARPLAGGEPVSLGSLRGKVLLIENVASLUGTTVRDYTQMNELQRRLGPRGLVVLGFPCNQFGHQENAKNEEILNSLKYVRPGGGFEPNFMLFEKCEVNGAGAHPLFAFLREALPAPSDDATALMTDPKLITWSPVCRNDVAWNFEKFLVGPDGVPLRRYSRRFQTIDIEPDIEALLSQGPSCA
Method in brief: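 Recombinant GPX1 (10 nM final) was preincubated with compound for 30 min at room temperature, then reacted with 1 mM GSH, 0.5 mM CHP, 0.5 mM NADPH and 100 nM glutathione reductase; NADPH fluorescence (340/450 nm) was read at 0 and 15 min.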

HaCat [5] = test: Cytotoxic Profiling of Annotated Libraries Using Quantitative High-Throughput Screening (AID 1296008); conditions: Five cell lines viability, CellTiter-Glo ATP luminescence, 48-72 h; max response: stronger effect = lower value; also: nearly all actives have a fitted effect of over 60% in size; also: potency is read from the fitted curve at half-maximal effect; as to max response: % is scaled to controls: 0 for no effect and ±100 for the full control effect
Method in brief: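 Compounds were pin-transferred onto cells and incubated 48 or 72 hr at 37 degree Celsius, 95% humidity. CellTiter-Glo was added, plates sat 10 min at room temperature, then ATP-coupled luminescence was imaged as the viability read-out.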

HACAT [6] = test: qHTS assay to identify novel small-molecules to repurpose for Merkel cell carcinoma treatment (AID 1296009); conditions: MCC and control cell lines, CellTiter-Glo viability, 72 h; at 44.8 µM (top of the series) unless noted; also: nearly all actives have a fitted effect of over 60% in size
Method in brief: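 qHTS format: cells treated with library compounds in DMSO across 8 (NPC) or 11 (MIPE) concentrations. Readout after 72 hr at 37 degree celsius was CellTiter-Glo luminescence.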

HeLa = test: Primary qHTS to identify gynecologic anti-cancer compounds using libraries of approved drugs and bioactive compounds (AID 1345084); conditions: Gynecologic cancer cell panel viability, ATPlite luminescence, 48 h; series mostly up to 57.5 µM; also: nearly all actives have a fitted effect of over 55% in size; also: potency is read from the fitted curve at half-maximal effect
Method in brief: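 Cells, 1,000 per well, were allowed to settle for 16 h at 37 C before compound addition. Five concentrations were tested for 48 h, and viability was read by ATPlite luminescence after 15 min at room temperature.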

[7] = system: Zika virus NS2B-NS3 protease (linked construct); test: Primary screen NINDS Rhodamine qHTS for Zika virus inhibitors (AID 1347160); also: % is scaled to controls: 0 for no effect and ±100 for the full control effect; nearly all actives have a fitted effect of over 55% in size
Method in brief: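 Purified linked NS2B-NS3 protease (NS2B hydrophilic domain joined to NS3 protease by flexible linker), 25 nM in 10 mM Tris-HCl pH 8.0, 0.01% Tween 20. Compounds titrated, 15 min preincubation at room temperature; 1.5 microM Rhodamine110 substrate, FITC fluorescence change over 15 min.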

[8] = Primary qHTS for inhibitors of nuclear receptor binding SET domain protein 2 (NSD2) in an RCH-ACV wild type WT cells (2C) (AID 1645877); also: potency is read from the fitted curve at half-maximal effect; nearly all actives have a fitted effect of over 70% in size
[9] = target: Cytochrome P450 2D6 (Homo sapiens) (UniProt P10635); test: Cytochrome P450 family 2 subfamily D member 6 (CYP2D6) small molecule antagonists: luciferase biochemical (cell-free) qHTS assay (AID 1645840; active = well fitted curve in the direction sought with a large enough effect in the repeat runs; an effect the other way counts as inactive or inconclusive; also: potency is read from the fitted curve at half-maximal effect; nearly all actives have a fitted effect of over 55% in size)
Sequence of Cytochrome P450 2D6 (Homo sapiens) (P10635 whole entry, looked up): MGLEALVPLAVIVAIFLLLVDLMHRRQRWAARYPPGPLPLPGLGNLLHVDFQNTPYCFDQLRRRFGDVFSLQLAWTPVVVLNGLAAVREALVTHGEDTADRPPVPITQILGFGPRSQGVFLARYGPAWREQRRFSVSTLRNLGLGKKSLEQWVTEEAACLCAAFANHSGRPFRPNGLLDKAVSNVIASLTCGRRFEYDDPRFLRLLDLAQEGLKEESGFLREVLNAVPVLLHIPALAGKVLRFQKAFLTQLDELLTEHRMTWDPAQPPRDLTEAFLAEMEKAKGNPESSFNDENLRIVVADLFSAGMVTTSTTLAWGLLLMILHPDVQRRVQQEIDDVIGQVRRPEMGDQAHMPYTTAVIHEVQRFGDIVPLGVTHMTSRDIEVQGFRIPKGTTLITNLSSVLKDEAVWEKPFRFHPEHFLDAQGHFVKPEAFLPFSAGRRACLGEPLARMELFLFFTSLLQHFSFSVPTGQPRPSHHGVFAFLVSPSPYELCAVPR
Method in brief: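 P450-Glo luminescent screen: recombinant CYP2D6 enzyme–proluciferin substrate mix preincubated with compound 10 min at room temperature, then NADPH regeneration added for 1 h at room temperature. Detection reagent added for 20 min; luciferin light read as relative luminescence units.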

[10] = target: Catechol O-methyltransferase (Homo sapiens) (UniProt P21964); test: Confirmatory Screen for Target Class Profiling of Small Molecule Inhibitors of Methyltransferases (AID 1745852); conditions: MTase-Glo luminescence, SAH detection, recombinant enzyme; measured here: COMT max response; stronger effect = lower value; as to activity change, negative = inhibition: % is scaled to controls: 0 for no effect and ±100 for the full control effect
Sequence of Catechol O-methyltransferase (Homo sapiens) (P21964 whole entry, looked up): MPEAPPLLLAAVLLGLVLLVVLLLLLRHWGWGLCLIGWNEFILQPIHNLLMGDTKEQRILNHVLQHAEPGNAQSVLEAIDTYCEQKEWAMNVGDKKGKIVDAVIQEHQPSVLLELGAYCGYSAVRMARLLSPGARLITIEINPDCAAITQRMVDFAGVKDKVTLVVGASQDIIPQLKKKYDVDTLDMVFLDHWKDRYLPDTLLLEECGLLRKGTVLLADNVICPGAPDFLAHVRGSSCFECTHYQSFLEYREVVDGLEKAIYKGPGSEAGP

[11] = target: Guanidinoacetate N-methyltransferase (Homo sapiens) (UniProt Q14353); test: as above; conditions: activity change, negative = inhibition: at 57.3 µM (top of the series) unless noted
[12] = target: Nicotinamide N-methyltransferase (Homo sapiens) (UniProt P40261); test: as above; conditions: MTase-Glo luminescence, SAH detection, recombinant enzyme; measured here: NNMT max response; stronger effect = lower value
Sequence of Nicotinamide N-methyltransferase (Homo sapiens) (P40261 whole entry, looked up): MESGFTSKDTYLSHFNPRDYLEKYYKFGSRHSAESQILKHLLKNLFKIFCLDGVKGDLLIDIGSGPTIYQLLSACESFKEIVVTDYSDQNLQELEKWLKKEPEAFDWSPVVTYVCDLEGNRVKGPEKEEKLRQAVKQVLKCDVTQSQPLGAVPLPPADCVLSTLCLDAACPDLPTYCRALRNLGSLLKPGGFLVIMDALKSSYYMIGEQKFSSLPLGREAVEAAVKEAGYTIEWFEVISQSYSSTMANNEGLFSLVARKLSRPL

Compound: C[C@@H]1[C@H](O)[C@@H](C)/C=C/C=C/CC/C=C/C=C/C=C/C=C/[C@H](O[C@H]2O[C@@H](C)[C@H](O)[C@@H](N)[C@H]2O)C[C@@H]2O[C@](O)(C[C@@H](O)[C@H](O)CC[C@@H](O)C[C@@H](O)C[C@@H](O)CC(=O)O[C@H]1C)C[C@H](O)[C@H]2C(=O)O
- Potency [1]: inactive
- Potency [2]: inactive
- Potency [3]: 8.91 µM (active)
- Potency [4]: inactive
- outcome (HaCat [5]): inactive
- outcome (HACAT [6]): inactive [at 17.4 µM]
- Potency (HeLa): inactive

Compound: CC1=C[C@H]2O[C@@H]3[C@H](O)[C@@H](O)[C@](C)([C@@]2(CO)C[C@@H]1O)[C@]31CO1
- Potency [2]: 2.06 µM (active)
- Potency [3]: inactive
- Potency [7]: inactive
- Potency [8]: 0.515 µM (active)
- Potency [4]: inactive
- Potency (HaCat [5]): 7.31 µM (active)
- Potency (HeLa): 12.6 µM (active)

Compound: COc1cc2c(c(OC)c1OC)-c1ccc(SC)c(=O)cc1[C@@H](NC(C)=O)CC2
- Potency [2]: 0.231 µM (active)
- Potency [8]: 0.0058 µM (active)
- Potency [4]: inactive
- max response (HaCat [5]): 4.59% (inactive)

Compound: CC[C@@H](C)[C@@H]1NC(=O)[C@@H]2CCCN2C(=O)[C@@H](CC(O)CCl)OC(=O)CCNC(=O)[C@H](C)N(C)C(=O)[C@H](C(C)C)N(C)C1=O (some centres undefined) (cyclo([NMeA][βAla][X7]P[aIle][NMeV]))
- Potency [2]: inactive
- Potency [3]: inactive
- Potency [8]: 0.483 µM (active)
- Potency [4]: inactive
- max response (HaCat [5]): -21.3% (inactive)

Compound: CCCCN1[C@@H]2CC[C@H]1CC(OC(c1ccc(F)cc1)c1ccc(F)cc1)C2 (some centres undefined)
- Potency [2]: 18.4 µM (active)
- Potency [3]: inactive
- Potency [7]: inactive
- Potency [9]: 0.169 µM (active)
- Potency [8]: 9.16 µM (active)
- activity [10]: 0.354%
- activity change, negative = inhibition [11]: 0%
- activity [12]: -14%
- Potency [4]: inactive
- max response (HaCat [5]): -29% (inactive)
- Potency (HeLa): inactive
